We go through 40 sequences from the supplement of paper PMC6555819.

For the assay, the system named is VDR:RXRa (NR concentration 270 nM, RXRa partner concentration 90 nM). The assay is described as follows: PBM binding z-score (relative to random genomic background probes); higher = stronger binding; sequences stand for … in GC…GCGATTGACAGCGTAGAATGAAGG
On the procedure:
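Protein-binding microarray (Agilent 4x180K custom design, double-stranded 60-nt probes: 5' GC cap, 34-nt variable region, 24-nt constant primer region; full probe sequence given). Purified or IVT nuclear receptor:RXRα heterodimers (3:1 NR:RXRα, mostly 270:90 nM) or homodimers were incubated for 1 h in PBS with 2% milk and no ligand, then detected with Alexa488 antibodies. Fluorescence from o1-orientation probes (~5 replicates averaged) was converted to z-scores against 500 random hg19 background probes. Variable regions are seed direct-repeat (DR0–DR5) sites, all their single-nucleotide variants and half-site ablations.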
ATCTCTAGGTAAAAGTTTAGTGAATCCCGAGGAT registered a PBM binding z-score of 0.124.

CCGAGTAGGTTATGGGGCATTGAGGCAACGGTGA: the PBM binding z-score came out at 0.258.

On to TCTCGGAGGACACGAAAGGTCCGAGCTCGACATC, for which the PBM binding z-score is -0.242.

Turning to AGAATGAGGTTATACGTAGATCTGGGAAGAAAGT, the PBM binding z-score came to 1.07.

In the case of CCTCGGAGGACATAAGGTCAGAGCTGTCCGCTTT, the PBM binding z-score worked out at 1.91.

The sequence TCTCGGAGGACACGAAAGGTCAGCGCTCGACATC gave a PBM binding z-score of 3.67.

For CAAACTAGGTCAAGAGGTCAAATTCCGCTTCCCG, the PBM binding z-score is 6.17.

In turn, GCTTACGGGTAAAAGGTTATAGCATGAATAGAAT returned a PBM binding z-score of 1.57.

In the case of GGAACGAGGGCAAGTTGATGGCAGAGTTTGATGG, the PBM binding z-score was 0.912.

As to CCTACTGGGCCACGCAAGGTCATTGATTCAGTGA, the PBM binding z-score is 3.62.

AATACAGGGTCATCGTAGGCAAGAGTACGCACAG returned a PBM binding z-score of 5.23.

On to ACACGGAGGACAAAGGTCAGAGCTACGCCAGTGA, for which the PBM binding z-score was 3.46.

Turning to ATCGAAAGGTTGACGAGGTGAGTATACACCGTTT, the PBM binding z-score was 2.71.

Sequence CCTAATGGGCCACGAAAGGTCATTGATTCAGTGA returned a PBM binding z-score of 4.33.

As to AGAACGAGGGTAATGAGTTGATAGCACGGGTGGC, the PBM binding z-score was determined as 3.47.

CCGACTGGGGCAAGGTTACCGTAACGCACAGCCA showed a PBM binding z-score of -0.0549.

ACTAGCAGGCCAAGTTTGGATCACTCAAACAAAG yielded a PBM binding z-score of -0.621.

As for GCGACTGGGGCAAAACAGGTTACCATAAGGTTGG, the PBM binding z-score turned out to be 0.212.

Regarding TCTCGGTGGACACGAAGGTCAGAGCTTTCCAGAG, the PBM binding z-score worked out at 1.02.

The sequence CGAACTAGGTCATCCAGGACACTGAATACATTGA gave a PBM binding z-score of 5.27.

For the sequence CCTTAAGGGTCACTCCAGGTTATAGCATCGGAGT, the PBM binding z-score stood at 5.13.

For the sequence CGTCCAAGGTCAATGCTAGGTCAGTGAAAGCATT, the PBM binding z-score turned out to be 4.81.

ATCTCTAGGTAAAAGTACAGTGAATCCCGAGGAT gave a PBM binding z-score of -0.148.

As for ACTCGGAGGACAAAGGTCTGAGCTACGCCAGTGA, the PBM binding z-score was -0.29.

On to CCTTACGAGTCACTGACAGGTTATAGCATTTGGA, for which the PBM binding z-score is 1.06.

Turning to CTAACTAGGTCAAGGACAGTGAATCTCCGCACGC, the PBM binding z-score amounted to 1.3.

Sequence CTAACTAGGTCATTGACAGGACAGTGAATAGTAA showed a PBM binding z-score of 2.2.

Take GCTTGTAGAGCAAGGTTAAGAAAGACTAAGCTAA: the PBM binding z-score is -0.112.

Consider TAGCCTAGGTCATTCAGGGGCCAGGATAGAAAGC, for which the PBM binding z-score was determined as 2.94.

In turn, TCTAGCAGGCCAGAGGTTCACTCAAGAGGTACGG gave a PBM binding z-score of 0.704.

CCGACTGGGACAGAAAGGTTACCATACCATCCGG returned a PBM binding z-score of 0.351.

Take ACTCGGAGGACAAAGGTCATAGCTACGCCAGTGA: the PBM binding z-score amounted to 4.68.

TCTAGTTGGTCAAGGAGGTCACACACGACGGGTA had a PBM binding z-score of 5.23.

In turn, CCCACTGGGGCATAAGGTTACCATAAGCCAGCCC registered a PBM binding z-score of -0.113.

Take TAGCATAGGTCATTGGGCCAGTATAGTACGCATC: the PBM binding z-score was found to be 3.27.

CCTAGTTGGTCAAGGTCACACGCGCTATAGGTAC registered a PBM binding z-score of 4.29.

TCTAGTTGGGCAAAGGTCACACACTCGAAATGCG had a PBM binding z-score of 4.65.

TAGCCTAGGTCATGGCCCAGTATACCACGCGAAC yielded a PBM binding z-score of 2.25.

With CGTCCAAGGTCAAAGTTCAGTGAAGAGATGACGG, the PBM binding z-score turned out to be 5.84.

GGAACGAGGGCAAGTTGTTAGCAGAGTTTGATGG registered a PBM binding z-score of 0.88.
